Assay outcomes: PubChem, National Center for Advancing Translational Sciences (NCATS)
Sampled rows, rich in hits. Any-hit rate of the full collection: about 2.4%.
Pol kappa inh: DNA polymerase kappa (human) inhibition; actives 0.53% (n = 400,000); purified Pol kappa, fluorescent DNA synthesis assay, 10 min; Potency, µM (doses to about 107 µM), without a hit: at the highest dose activity, negative = inhibition, hits mostly inhibitors; Q9UBT6; further: on the % scale 0 is the no-effect control and ±100 the full control effect
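Fluorescent qHTS in 1536-well format: enzyme (10 nM) and compound sat 15 min at room temperature before 50 nM substrate (final) was added. Signal taken at 0 and 10 min; no-enzyme buffer wells were negative controls.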
WRN helicase inh: WRN helicase (human) inhibition. Potency, µM (series often up to 114 µM), inactives show at the highest dose activity change, negative = inhibition, hits mostly inhibitors. Q14191. WRN helicase unwinding, fluorescent forked duplex, kinetic. actives 0.46% (n = 360,000). AID 651768; further: on the % scale 0 is the no-effect control and ±100 the full control effect; nearly all actives have a fitted effect of over 55% in size
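Fluorescence dequenching readout, ex 525 nm/em 598 nm, kinetic mode: forked duplex DNA (100 nM final) with adjacent fluorophore and quencher unwound by WRN (20 nM final) with 2 mM ATP. Compound preincubation 15 min, room temperature.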
POLB inh: inhibitors of human DNA polymerase beta; Pol beta primer extension/strand displacement, fluorescence kinetic; Potency, µM (titrated, usually from 114 µM), without a hit: at the highest dose activity change, negative = inhibition, usual class: inhibitors; actives 1.3% (n = 340,000); AID 485314; further: on the % scale 0 is the no-effect control and ±100 the full control effect
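Homogeneous kinetic assay of primer extension and strand displacement by 10 nM Pol beta, preincubated 15 min at room temperature with compound before 50 nM substrate (final) was added. Read at 0 and 10 min; four-parameter Hill fit.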
POLI inh: blocks human DNA polymerase iota activity; Q9UNA4; Pol iota fluorescent replication assay, 10 min; Potency, µM (highest dose often 115 µM), without a hit: at the highest dose activity, negative = inhibition, most hits filed as inhibitors; actives 1% (n = 390,000); AID 588590
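Pol iota at 10 nM preincubated 15 min with compounds at room temperature; reaction started with fluorescent substrate, 50 nM final. Fluorescence read kinetically at 0 and 10 min; buffer-only wells as negative control.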
FEN1 inhibitor: inhibitors of human flap endonuclease 1. actives 0.35% (n = 390,000). Recombinant FEN1 flap cleavage, fluorescence, 15 min. Potency, µM (doses to about 114 µM), for the others: top-dose activity change, negative = inhibition, actives largely listed as inhibitors; further: on the % scale 0 is the no-effect control and ±100 the full control effect; nearly all actives have a fitted effect of over 65% in size
Target sequence (P39748 whole entry, looked up): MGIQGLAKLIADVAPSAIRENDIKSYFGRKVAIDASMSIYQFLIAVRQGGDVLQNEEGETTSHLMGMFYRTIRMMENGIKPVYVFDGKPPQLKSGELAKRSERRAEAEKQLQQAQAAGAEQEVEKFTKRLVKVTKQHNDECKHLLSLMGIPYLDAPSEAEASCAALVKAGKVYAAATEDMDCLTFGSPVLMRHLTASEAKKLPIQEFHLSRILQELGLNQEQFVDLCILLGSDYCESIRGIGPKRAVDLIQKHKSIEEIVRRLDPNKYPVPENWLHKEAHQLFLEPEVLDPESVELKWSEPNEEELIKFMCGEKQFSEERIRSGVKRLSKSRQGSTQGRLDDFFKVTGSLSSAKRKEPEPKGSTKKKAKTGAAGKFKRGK
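FEN1 at 10 nM, compound pretreatment for 15 min (room temperature), 50 nM final substrate to initiate; endpoint reads at 0 and 15 min; DMSO-only plates used as vehicle background.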
Pol eta inh: DNA polymerase eta (human) inhibition | Q9Y253 | recombinant Pol eta, fluorescent DNA replication assay | Potency, µM (doses to about 114 µM), for inactives: at the top dose activity change, negative = inhibition, hits mostly inhibitors | actives 1.2% (n = 390,000); further: on the % scale 0 is the no-effect control and ±100 the full control effect
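Fluorescent replication assay: 50 nM final substrate added after a 15 min room-temperature compound preincubation with 10 nM enzyme. Signal taken at 0 min and again at 10 min.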
The depositor's hits bear a star; u = inconclusive; x = no result given; ! = a repeat was not active; [ ] = remark or other dose. The call rests on the fitted dose curve; in most records, active means well fitted curve in the direction sought with a large enough effect; inconclusive means small, poorly fitted or top-dose-only effect, or another doubt; inactive means no such curve, though single readings can be large; an effect the other way counts as inactive or inconclusive. Potency means the concentration at half of the fitted maximal effect.

SMILES | Pol kappa inh | WRN helicase inh | POLB inh | POLI inh | FEN1 inhibitor | Pol eta inh
CCCn1ccc2c(OCC(=O)NCc3ccccc3Cl)cccc2c1=O | 1%[60.1 µM] | x | -2% | 26% | 3% | -17%
CC[C@H](C)[C@H](NC(=O)[C@H](CO)NC(=O)[C@H](CC(C)C)NC(=O)[C@@H]1CCCN1C(=O)[C@@H]1CCCN1C(=O)[C@H](CC(=O)O)NC(=O)[C@@H](N)CC(=O)O)C(=O)N[C@@H](CC(=O)O)C(=O)N[C@@H](CC(C)C)C(=O)N[C@H](C(=O)N[C@@H](Cc1ccccc1)C(=O)N[C@@H](Cc1cnc[nH]1)C(=O)N[C@@H](CC(C)C)C(=O)N[C@@H](CC(C)C)C(=O)N[C@@H](CCCNC(=N)N)C(=O)N[C@H](C(=O)N[C@@H](CC(C)C)C(=O)N[C@@H](CC(C)C)C(=O)N[C@@H](CCC(=O)O)C(=O)N[C@@H](CC(C)C)C(=O)N[C@@H](C)C(=O)N[C@@H](CCCNC(=N)N)C(=O)N[C@H](C(=O)N[C@@H](CCC(N)=O)C(=O)N[C@@H](CO)C(=O)N[C@@H](CCC(N)=O)C(=O)N[C@@H](CCCNC(=N)N)C(=O)N[C@@H](CCC(=O)O)C(=O)N[C@@H](CCCNC(=N)N)C(=O)N[C@@H](C)C(=O)N[C@@H](CCC(=O)O)C(=O)N[C@@H](CCC(N)=O)C(=O)N[C@@H](CC(N)=O)C(=O)N[C@@H](CCCNC(=N)N)C(=O)N[C@H](C(=O)N[C@H](C(=O)N[C@@H](Cc1ccccc1)C(=O)N[C@@H](CC(=O)O)C(=O)N[C@@H](CO)C(=O)N[C@H](C(N)=O)C(C)C)[C@@H](C)CC)[C@@H](C)CC)[C@@H](C)O)[C@@H](C)O)[C@@H](C)O | 8%[60.1 µM] | x | x | x | x | x
Cc1cccc(CNC(=O)CCCN2C(=O)CCn3nc(-c4cn(C)c5ccccc45)cc32)c1 | -4%[60.1 µM] | x | -6% | -2% | -3% | 8%
Cc1sc2nc3n(c(=O)c2c1C)CCCS3 | 4% | -3% | -5% | 0% | 1% | -21%
Cc1ccc(NC(=O)Cn2c(=O)nc(-c3ccccc3F)c3cc(Cl)ccc32)c(Br)c1 | -10% | x | u | 18% | 15% | u
CCOC(=O)Nc1sc(C)nc1-c1ccccc1 | -17% | -13% | 4% | 5% | -1% | -6%
CCC1C(=O)C(C)(C)C(=O)OC1c1ccc([N+](=O)[O-])cc1 (stereo not drawn) | -2% | 2% | 89µM* | 46% | 12% | -17%
CCOc1cc(/C=C2/C(=O)N(c3ccccc3)N=C2C)ccc1OC(=O)c1ccco1 | -28% | u | 3% | 1µM* | -22% | -19%
CC(C)CCNC(=O)c1ccc2c(c1)N(Cc1ccccc1F)C(=O)c1ccccc1S2(=O)=O | -10% | x | 16% | 7% | -7% | -4%
COc1cc(/C=C/c2cc[n+](C)cc2)ccc1OCC(=O)Nc1ccc(Cl)c(Cl)c1 | -12% | 4%[11.6 µM] | 56µM* | 64% | u | 89µM*
CC(C)CN(CC(C)C)c1ccc(/C=C/c2ccnc3ccccc23)cc1 | 1% | x | x | 18% | -6% | x
Brc1ccc(-c2nn3c(-c4ccco4)nnc3s2)o1 | u | u | 45µM* | u | u | u
COc1cc2sc3cc(NCC[C@@H]4CCCN4C)ccc3c(=O)c2cc1OC | u | u | x | u | 22µM* | u
c1ccc(Cc2nnc3sc(-c4ccco4)nn23)cc1 | 79µM* | u | -15% | 40µM* | u | 25µM*
Cc1ccc(-c2noc(-c3nnn(CC(=O)Nc4cc(C)cc(C)c4)c3N)n2)cc1 | -8% | x | 9% | 11% | 16% | x
C[n+]1ccc(/C=C/c2ccc(C=S)cc2)c2ccccc21 | -23% | x | x | 89µM* | 50µM* | x
Cc1cccc(NC(=O)C2CCCN(S(=O)(=O)c3c(C)n[nH]c3C)C2)c1 (stereo not drawn) | 3% | x | -24% | 10% | 13% | -11%
Cc1ccccc1-c1nc(Nc2ccncc2)c2ccccc2n1 | -18%[60.1 µM] | x | x | x | x | x
O=C(/C=C/c1ccco1)NCC(=O)N/N=C/c1ccc(Cl)cc1 | -13% | -3% | 2% | -24% | -9% | -10%
COc1cc2nc(N3CCCN(C)CC3)nc(NC3CCOCC3)c2cc1OC | -5% | x | x | -5% | -18% | x
Cc1ccc(Cn2c(C3CCCN3c3nc(-c4cc(Cl)c(N)c(Cl)c4)cs3)nc3cc(C(=O)NCCCO)ccc32)cc1 (stereo not drawn) | -11% | -8% | x | 45µM* | 6% | -12%
Cc1ccc(-n2c(SCC(=O)NCc3ccco3)nc3nc4c(cc3c2=O)COC(C)(C)C4)cc1 | -7% | 1%[11.6 µM] | 79µM* | u | 1% | u
CC1CCN(S(=O)(=O)c2ccc(NC(=O)C3CSC4(C)CCC(=O)N34)cc2)CC1 (stereo not drawn) | -28% | 1%[11.6 µM] | x | u | 1% | 20µM*
CSc1cccc(NC(=O)N2CCN(c3cc(-c4noc(C)n4)ccc3C)CC2)c1 | -5%[60.1 µM] | x | 0% | 13% | -14% | -8%
Cc1ccccc1NC(=O)N1CCC(CN2CCCC2)CC1 | -10% | x | -10% | 48% | 19% | 17%
SMILES | Pol kappa inh | WRN helicase inh | POLB inh | POLI inh | FEN1 inhibitor | Pol eta inh
c1ccc(-c2nc3ccccc3c3nc4ccccc4n23)cc1 | 0% | -23% | 35% | 203% | -12% | u
Cc1ccc(NC(=O)CSc2nnc3[nH]c(=O)cc(-c4ccccc4)n23)cc1Cl | -3%[60.1 µM] | x | 40µM* | 0% | -14% | -7%
COc1ccc(C(=O)OCC(=O)Nc2sccc2C(N)=O)cc1OC | 4% | -8% | 20% | -9% | -1% | -15%
COc1cccc(/C=N/NC(=O)c2cc(-c3cccn3C)n[nH]2)c1O | -32% | u | u | u | -23% | -10%
CCOC(=O)c1c(C)[nH]c(C)c1S(=O)(=O)N(C)CC(=O)Nc1cc(Cl)ccc1C | -1% | x | 1% | 17% | -1% | -19%
COC(=O)c1cc(COc2ccc3c4c(c(=O)oc3c2)CCCC4)c(C)o1 | -3% | -5% | -1% | -12% | 10% | -9%
O=C(CCS(=O)(=O)c1ccccc1)Nc1nc2cc3c(cc2s1)OCO3 | -17% | -31% | u | 71µM* | 0% | u
CCOC(=O)N1CCN(C(=O)CSCc2nc(-c3ccccc3F)oc2C)CC1 | -4% | 2% | 30% | 89µM* | -1% | -8%
CCCNC(=O)COC(=O)c1c2c(nc3ccccc13)CCC2 | u | -28% | 50µM* | 25µM* | -3% | 50µM*
COC(=O)c1ccc(=O)c2nc3/c(=C/O)c(O)cc(=O)c3[nH]c12 | 14µM* | u | u | u | 40µM* | 28µM*
COc1ccc(NC(=S)NCCCCCC(=O)C[N+](=O)[O-])cc1 | -4% | -7%[11.6 µM] | -1% | u | 1% | 79µM*
CC(C)CCNC(=O)Nc1ccc2c(c1)N(Cc1ccccc1)C(=O)c1ccccc1S2 | -11% | x | 1% | 15% | -14% | x
CCNc1nc(NCC)nc(-n2cc(C(=O)c3cc(Cl)ccc3O)cn2)n1 | -6% | x | x | 31% | -9% | x
COc1cccc(NS(=O)(=O)c2ccc3[nH]cc(C(=O)NC(C)c4ccccc4)c(=O)c3c2)c1 (stereo not drawn) | u | x | 40µM* | 89µM* | 2% | u
O=C1c2cccnc2C(=O)N1C1CCCCC1 | 8% | 3% | 17% | 8% | -6% | -5%
CC(=O)OCCCNc1cc(SCc2ccco2)c2nonc2c1[N+](=O)[O-] | 13µM* | 22µM* | 14µM* | 3.2µM* | 56µM* | 22µM*
CN1CC(O)C2=CC(=O)C(=O)C=C21 (stereo not drawn) | 0.32µM* | x | x | x | x | x
